Of roughly 8,800 targets only a part is listed; those with a hit were picked by preference. About 0.5% of all pairs of compound and target were hits.
Columns and labels:
Experiment in all cases: log2 fold change, soluble protein after heating vs DMSO (PISA); higher = thermal stabilisation; K562 lysate, 10 uM; active = over 0.2 and 3.5 SD of the protein, either way, in both replicates (recomputed)
[1] = compound: NCC(=O)Nc1ccc(-n2nc(C(F)(F)F)cc2-c2ccc3c(ccc4ccccc43)c2)cc1
Outline: (§1)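 Following dounce homogenisation of K562 pellets in PBS pH 7.4 with 1 mM MgCl2, crude extract at 1 mg/mL protein was incubated for 30 min with 10 μM compound. Aliquots were then heated for 3 min over 48°C-58°C and pooled, NP-40 was added to 0.5% at 4°C, and soluble protein was recovered as the supernatant at 21,000xg for 90 min. Channel-sum-equalised TMTpro 16plex LC-MS/MS quantified this protein. Each value, from duplicates, is a log-two fold change in thermal stability relative to solvent controls.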

vorinostat = compound: O=C(CCCCCCC(=O)Nc1ccccc1)NO [vorinostat]
Outline: as §1

silmitasertib = compound: O=C(O)c1ccc2c(c1)nc(Nc1cccc(Cl)c1)c1ccncc12 [silmitasertib]
Outline: as §1

[2] = compound: O=C1NC(=O)C(c2cnc3ccccn23)=C1c1cn2c3c(cc(F)cc13)CN(C(=O)N1CCCCC1)CC2
Outline: as §1

entospletinib = compound: c1cn2cc(-c3ccc4cn[nH]c4c3)nc(Nc3ccc(N4CCOCC4)cc3)c2n1 [entospletinib]
Outline: as §1

Measured: log2 fold change

DERA (UniProt Q9Y315)
UniProt Q9Y315, sequence (Q9Y315 whole entry, looked up): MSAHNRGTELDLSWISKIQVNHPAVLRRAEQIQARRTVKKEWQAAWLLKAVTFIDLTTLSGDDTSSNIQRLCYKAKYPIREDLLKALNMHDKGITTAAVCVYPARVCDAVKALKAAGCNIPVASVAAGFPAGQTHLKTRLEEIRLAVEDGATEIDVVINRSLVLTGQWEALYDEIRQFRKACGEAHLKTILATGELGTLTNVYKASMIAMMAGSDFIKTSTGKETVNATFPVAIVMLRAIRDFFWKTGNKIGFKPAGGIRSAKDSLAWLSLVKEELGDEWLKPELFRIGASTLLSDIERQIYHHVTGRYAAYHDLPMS
inactive: [1] -0.015 | vorinostat 0.063 | silmitasertib -0.003 | [2] 0.018 | entospletinib 0

DMAC2L (UniProt Q99766)
inactive: [1] -0.023 | vorinostat -0.174 | silmitasertib 0.037 | [2] -0.038 | entospletinib 0.022

CUX1 isoform 2 (UniProt Q13948)
inactive: [1] -0.102 | vorinostat 0.101 | silmitasertib 0.086 | [2] 0.676 | entospletinib -0.077

CNTN4 (UniProt Q8IWV2)
UniProt Q8IWV2, sequence (Q8IWV2 whole entry, looked up): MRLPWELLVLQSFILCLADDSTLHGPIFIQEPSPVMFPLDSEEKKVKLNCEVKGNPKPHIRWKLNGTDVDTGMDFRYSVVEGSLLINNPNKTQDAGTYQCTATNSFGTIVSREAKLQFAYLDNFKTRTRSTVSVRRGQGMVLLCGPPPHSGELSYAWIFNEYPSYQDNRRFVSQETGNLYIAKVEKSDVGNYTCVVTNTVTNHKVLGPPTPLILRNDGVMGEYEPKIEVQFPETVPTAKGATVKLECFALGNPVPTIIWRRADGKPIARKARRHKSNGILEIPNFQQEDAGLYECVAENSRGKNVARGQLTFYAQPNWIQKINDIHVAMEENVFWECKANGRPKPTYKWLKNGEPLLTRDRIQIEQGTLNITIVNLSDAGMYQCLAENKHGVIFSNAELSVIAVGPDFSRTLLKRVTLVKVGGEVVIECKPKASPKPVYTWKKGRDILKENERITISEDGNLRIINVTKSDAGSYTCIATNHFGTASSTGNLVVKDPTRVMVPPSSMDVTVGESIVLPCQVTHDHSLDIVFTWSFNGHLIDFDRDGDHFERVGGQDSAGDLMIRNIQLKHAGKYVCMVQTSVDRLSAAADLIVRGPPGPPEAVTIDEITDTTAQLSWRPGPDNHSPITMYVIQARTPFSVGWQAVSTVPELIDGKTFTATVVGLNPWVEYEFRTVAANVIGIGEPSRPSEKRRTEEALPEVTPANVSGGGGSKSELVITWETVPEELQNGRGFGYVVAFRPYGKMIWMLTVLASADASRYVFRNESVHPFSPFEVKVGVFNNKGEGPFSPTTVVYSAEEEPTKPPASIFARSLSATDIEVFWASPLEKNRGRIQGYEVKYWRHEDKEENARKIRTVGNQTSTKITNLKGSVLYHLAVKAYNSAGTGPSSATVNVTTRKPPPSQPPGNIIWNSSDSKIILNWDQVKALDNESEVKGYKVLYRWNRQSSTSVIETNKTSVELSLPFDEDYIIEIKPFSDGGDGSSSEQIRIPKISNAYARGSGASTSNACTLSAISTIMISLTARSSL
inactive: [1] 0.173 | vorinostat -0.026 | silmitasertib -0.09 | [2] 0.274 | entospletinib 0.06

DAPK1 isoform 3 (UniProt P53355)
inactive: [1] 0.09 | vorinostat -0.477 | [2] 0.004
active: silmitasertib 0.833

CMSS1 (UniProt Q9BQ75)
inactive: [1] 0.025 | silmitasertib 0.038 | [2] -0.024 | entospletinib -0.013
active: vorinostat -0.272

CLPTM1L (UniProt Q96KA5)
inactive: [1] -0.045 | vorinostat 0.136 | silmitasertib 0.012 | [2] 0.012 | entospletinib -0.039

CHORDC1 (UniProt Q9UHD1)
inactive: [1] 0.001 | vorinostat -0.014 | silmitasertib -0.019 | [2] -0.009 | entospletinib 0

CNOT4 isoform 9 (UniProt O95628)
inactive: [1] 0.036 | vorinostat 0.098 | silmitasertib 0.044 | [2] -0.031 | entospletinib 0.009

DNAJC24 (UniProt Q6P3W2)
inactive: [1] -0.159 | vorinostat 0.053 | silmitasertib -0.017 | [2] -0.014 | entospletinib -0.046

CKS1B (UniProt P61024)
UniProt P61024, sequence (P61024 whole entry, looked up): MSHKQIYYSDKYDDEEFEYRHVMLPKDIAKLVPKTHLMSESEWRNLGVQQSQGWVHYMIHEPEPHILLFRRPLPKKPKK
inactive: [1] -0.059 | vorinostat 0.115 | silmitasertib -0.004 | [2] -0.076 | entospletinib -0.021

DHCR7 (UniProt Q9UBM7)
inactive: [1] -0.098 | vorinostat -0.022 | silmitasertib 0.03 | [2] -0.004 | entospletinib 0.078

COG3 (UniProt Q96JB2)
active: vorinostat -0.314
inactive: [1] 0.011 | silmitasertib 0.123 | [2] 0.06 | entospletinib -0.017

COL6A5 (UniProt A8TX70)
inactive: [1] 0.281 | vorinostat 0.011 | silmitasertib -0.003 | [2] 0.022 | entospletinib 0.009

CPT1A (UniProt P50416)
inactive: [1] -0.033 | silmitasertib -0.001 | [2] -0.002 | entospletinib -0.06
active: vorinostat 0.406

CXXC1 isoform 2 (UniProt Q9P0U4)
inactive: [1] -0.008 | vorinostat -0.18 | silmitasertib 0.08 | [2] 0.027 | entospletinib -0.033

DLD (UniProt P09622)
inactive: [1] -0.003 | silmitasertib 0.004 | [2] 0.008 | entospletinib 0.01
active: vorinostat -1.96

CLIC2 (UniProt O15247)
inactive: [1] 0.022 | silmitasertib -0.018 | [2] 0.029 | entospletinib 0.005
active: vorinostat -0.369

DNAJC1 (UniProt Q96KC8)
inactive: [1] 0.003 | vorinostat 0.017 | silmitasertib 0.025 | [2] -0.007 | entospletinib -0.032

CLASP2 isoform 3 (UniProt O75122)
active: vorinostat -0.329
inactive: [1] 0.035 | silmitasertib -0.033 | [2] -0.02 | entospletinib 0.005

DNM2 (UniProt P50570)
active: vorinostat -0.27
inactive: [1] 0.011 | silmitasertib 0.061 | [2] -0.021 | entospletinib 0.014

DMXL1 (UniProt Q9Y485)
inactive: [1] 0.022 | silmitasertib 0.044 | [2] -0.013 | entospletinib 0.022
active: vorinostat -0.237

CUL1 (UniProt Q13616)
inactive: [1] 0.001 | vorinostat 0.072 | silmitasertib 0.006 | [2] -0.007 | entospletinib 0.009

CORO7 isoform 3 (UniProt P57737)
inactive: [1] -0.045 | vorinostat -0.176 | silmitasertib 0.042 | [2] 0.004 | entospletinib 0.005

DOCK10 (UniProt Q96BY6)
inactive: [1] 0 | vorinostat -0.07 | silmitasertib 0.143 | [2] -0.064 | entospletinib 0.023

CNP (UniProt P09543)
UniProt P09543, sequence (P09543 whole entry, looked up): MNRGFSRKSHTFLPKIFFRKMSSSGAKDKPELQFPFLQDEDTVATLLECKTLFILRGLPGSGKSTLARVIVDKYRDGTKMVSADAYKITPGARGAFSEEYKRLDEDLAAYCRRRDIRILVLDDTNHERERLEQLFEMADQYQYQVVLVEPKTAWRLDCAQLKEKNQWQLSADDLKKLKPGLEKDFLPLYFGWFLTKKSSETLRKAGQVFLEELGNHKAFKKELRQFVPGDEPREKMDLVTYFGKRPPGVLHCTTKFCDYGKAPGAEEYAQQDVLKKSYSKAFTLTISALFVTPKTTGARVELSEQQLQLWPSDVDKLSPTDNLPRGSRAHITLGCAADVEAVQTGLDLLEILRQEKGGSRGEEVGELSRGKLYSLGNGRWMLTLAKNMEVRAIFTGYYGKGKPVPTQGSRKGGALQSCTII
inactive: [1] -0.017 | silmitasertib -0.001 | [2] 0.059 | entospletinib 0.017
active: vorinostat -0.298

CMIP (UniProt Q8IY22)
UniProt Q8IY22, sequence (Q8IY22 whole entry, looked up): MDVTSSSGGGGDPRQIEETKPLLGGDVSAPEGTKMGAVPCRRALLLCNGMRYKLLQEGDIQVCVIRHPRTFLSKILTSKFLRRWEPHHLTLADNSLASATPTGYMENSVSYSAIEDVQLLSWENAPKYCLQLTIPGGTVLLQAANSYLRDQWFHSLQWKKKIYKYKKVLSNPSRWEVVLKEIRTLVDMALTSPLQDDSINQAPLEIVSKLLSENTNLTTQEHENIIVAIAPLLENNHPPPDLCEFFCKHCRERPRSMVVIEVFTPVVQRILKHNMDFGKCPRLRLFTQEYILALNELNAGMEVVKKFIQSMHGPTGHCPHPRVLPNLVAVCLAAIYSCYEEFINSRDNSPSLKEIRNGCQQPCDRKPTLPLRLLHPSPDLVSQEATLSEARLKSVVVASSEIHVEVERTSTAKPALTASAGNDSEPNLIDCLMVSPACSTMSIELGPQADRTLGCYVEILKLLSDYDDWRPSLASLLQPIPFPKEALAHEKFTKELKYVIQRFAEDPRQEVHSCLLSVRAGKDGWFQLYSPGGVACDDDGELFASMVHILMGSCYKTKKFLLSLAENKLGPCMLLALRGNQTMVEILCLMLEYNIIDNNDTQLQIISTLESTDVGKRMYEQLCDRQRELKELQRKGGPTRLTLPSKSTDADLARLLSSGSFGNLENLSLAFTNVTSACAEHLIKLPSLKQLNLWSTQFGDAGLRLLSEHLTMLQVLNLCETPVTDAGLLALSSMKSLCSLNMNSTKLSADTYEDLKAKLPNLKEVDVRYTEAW
active: vorinostat -0.541
inactive: [1] -0.101 | silmitasertib 0.018 | [2] 0.021 | entospletinib -0.052

DOCK8 (UniProt Q8NF50)
inactive: [1] -0.015 | silmitasertib 0.06 | [2] 0.022 | entospletinib -0.052
active: vorinostat -0.489

COQ8A (UniProt Q8NI60)
inactive: [1] -0.043 | vorinostat -0.042 | silmitasertib -0.161 | [2] 0.016 | entospletinib 0.053

CIC (UniProt I3L2J0)
inactive: [1] -0.002 | vorinostat -0.108 | silmitasertib -0.011 | [2] 0.075 | entospletinib 0.033

DES (UniProt P17661)
inactive: [1] 0.108 | vorinostat 0.097 | silmitasertib 0.03 | [2] 0.05 | entospletinib 0.027

DNA2 (UniProt P51530)
inactive: [1] -0.059 | silmitasertib 0.127 | [2] -0.027 | entospletinib -0.053
active: vorinostat -0.448

CSNK1A1 (UniProt P48729)
active: vorinostat -0.276
inactive: [1] 0.001 | silmitasertib 0.088 | [2] -0.044 | entospletinib 0.017

CLCN3 isoform 2 (UniProt P51790)
active: vorinostat -0.286
inactive: [1] -0.059 | silmitasertib 0.033 | [2] -0.024 | entospletinib 0.046

CNST (UniProt Q6PJW8)
inactive: [1] 0.051 | vorinostat 0.056 | silmitasertib -0.028 | [2] -0.067 | entospletinib -0.024

COL12A1 (UniProt Q99715)
inactive: [1] 0.29 | vorinostat 0.037 | silmitasertib -0.079 | [2] 0.908 | entospletinib -0.036

CLP1 (UniProt Q92989)
UniProt Q92989, sequence (Q92989 whole entry, looked up): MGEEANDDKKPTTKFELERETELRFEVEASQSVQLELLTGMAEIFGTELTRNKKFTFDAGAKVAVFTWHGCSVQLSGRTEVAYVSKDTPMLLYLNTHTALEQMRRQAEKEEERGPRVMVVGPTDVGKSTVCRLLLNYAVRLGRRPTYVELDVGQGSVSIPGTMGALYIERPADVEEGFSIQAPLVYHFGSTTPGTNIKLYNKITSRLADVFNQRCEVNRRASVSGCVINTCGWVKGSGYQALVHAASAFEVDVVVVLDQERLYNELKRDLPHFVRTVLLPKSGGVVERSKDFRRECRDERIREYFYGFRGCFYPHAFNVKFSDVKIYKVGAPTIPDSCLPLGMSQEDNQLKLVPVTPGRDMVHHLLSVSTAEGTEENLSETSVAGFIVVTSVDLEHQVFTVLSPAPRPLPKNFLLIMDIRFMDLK
active: vorinostat -0.307
inactive: [1] 0.011 | silmitasertib 0.029 | [2] -0.027 | entospletinib 0.008

CHMP4A isoform 2 (UniProt Q9BY43)
inactive: [1] 0.011 | vorinostat 0.1 | silmitasertib -0.027 | [2] -0.051 | entospletinib 0.019

CSNK1E (UniProt P49674)
inactive: [1] 0.016 | silmitasertib 0.206 | [2] 0.01 | entospletinib 0.012
active: vorinostat -0.419

CRABP2 (UniProt P29373)
UniProt P29373, sequence (P29373 whole entry, looked up): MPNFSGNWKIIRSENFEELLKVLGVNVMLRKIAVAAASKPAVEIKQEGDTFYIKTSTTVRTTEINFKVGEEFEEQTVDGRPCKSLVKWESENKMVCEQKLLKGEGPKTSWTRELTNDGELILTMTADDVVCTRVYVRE
inactive: [1] 0.169 | vorinostat 0.18 | silmitasertib -0.05 | [2] 0.007 | entospletinib -0.209

DFFB (UniProt O76075)
UniProt O76075, sequence (O76075 whole entry, looked up): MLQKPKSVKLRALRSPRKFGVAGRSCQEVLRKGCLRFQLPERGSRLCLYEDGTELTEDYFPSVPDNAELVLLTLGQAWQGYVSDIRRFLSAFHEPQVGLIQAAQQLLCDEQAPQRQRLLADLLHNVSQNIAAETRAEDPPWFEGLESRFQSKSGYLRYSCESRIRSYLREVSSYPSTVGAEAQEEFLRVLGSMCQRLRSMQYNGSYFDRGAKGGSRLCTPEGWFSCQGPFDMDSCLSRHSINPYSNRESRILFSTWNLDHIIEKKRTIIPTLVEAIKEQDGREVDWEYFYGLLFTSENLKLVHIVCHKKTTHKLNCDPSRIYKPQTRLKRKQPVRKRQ
active: vorinostat 0.258
inactive: [1] -0.003 | silmitasertib -0.025 | [2] 0.013 | entospletinib -0.011

CIB1 (UniProt Q99828)
inactive: [1] -0.027 | vorinostat 0.049 | silmitasertib -0.006 | [2] -0.037 | entospletinib -0.091

DICER1 (UniProt Q9UPY3)
active: vorinostat -0.58
inactive: [1] 0.022 | silmitasertib 0.042 | [2] 0.001 | entospletinib -0.004

CSTB (UniProt P04080)
UniProt P04080, sequence (P04080 whole entry, looked up): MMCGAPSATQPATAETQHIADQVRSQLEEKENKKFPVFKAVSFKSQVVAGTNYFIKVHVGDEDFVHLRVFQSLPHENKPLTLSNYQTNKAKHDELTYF
inactive: [1] -0.097 | vorinostat 0.125 | silmitasertib -0.045 | [2] 0.022 | entospletinib -0.007

DDX39A (UniProt O00148)
inactive: [1] 0.017 | silmitasertib 0.017 | [2] 0.036 | entospletinib -0.033
active: vorinostat -0.383

CTNND1 isoform 3 (UniProt O60716)
active: vorinostat -0.371
inactive: [1] -0.017 | silmitasertib 0.034 | [2] -0.014 | entospletinib -0.005

CHEK2 (UniProt O96017)
inactive: [1] -0.021 | vorinostat -0.128 | silmitasertib 0.04 | [2] -0.006 | entospletinib -0.033

DIAPH1 (UniProt O60610)
UniProt O60610, sequence (O60610 whole entry, looked up): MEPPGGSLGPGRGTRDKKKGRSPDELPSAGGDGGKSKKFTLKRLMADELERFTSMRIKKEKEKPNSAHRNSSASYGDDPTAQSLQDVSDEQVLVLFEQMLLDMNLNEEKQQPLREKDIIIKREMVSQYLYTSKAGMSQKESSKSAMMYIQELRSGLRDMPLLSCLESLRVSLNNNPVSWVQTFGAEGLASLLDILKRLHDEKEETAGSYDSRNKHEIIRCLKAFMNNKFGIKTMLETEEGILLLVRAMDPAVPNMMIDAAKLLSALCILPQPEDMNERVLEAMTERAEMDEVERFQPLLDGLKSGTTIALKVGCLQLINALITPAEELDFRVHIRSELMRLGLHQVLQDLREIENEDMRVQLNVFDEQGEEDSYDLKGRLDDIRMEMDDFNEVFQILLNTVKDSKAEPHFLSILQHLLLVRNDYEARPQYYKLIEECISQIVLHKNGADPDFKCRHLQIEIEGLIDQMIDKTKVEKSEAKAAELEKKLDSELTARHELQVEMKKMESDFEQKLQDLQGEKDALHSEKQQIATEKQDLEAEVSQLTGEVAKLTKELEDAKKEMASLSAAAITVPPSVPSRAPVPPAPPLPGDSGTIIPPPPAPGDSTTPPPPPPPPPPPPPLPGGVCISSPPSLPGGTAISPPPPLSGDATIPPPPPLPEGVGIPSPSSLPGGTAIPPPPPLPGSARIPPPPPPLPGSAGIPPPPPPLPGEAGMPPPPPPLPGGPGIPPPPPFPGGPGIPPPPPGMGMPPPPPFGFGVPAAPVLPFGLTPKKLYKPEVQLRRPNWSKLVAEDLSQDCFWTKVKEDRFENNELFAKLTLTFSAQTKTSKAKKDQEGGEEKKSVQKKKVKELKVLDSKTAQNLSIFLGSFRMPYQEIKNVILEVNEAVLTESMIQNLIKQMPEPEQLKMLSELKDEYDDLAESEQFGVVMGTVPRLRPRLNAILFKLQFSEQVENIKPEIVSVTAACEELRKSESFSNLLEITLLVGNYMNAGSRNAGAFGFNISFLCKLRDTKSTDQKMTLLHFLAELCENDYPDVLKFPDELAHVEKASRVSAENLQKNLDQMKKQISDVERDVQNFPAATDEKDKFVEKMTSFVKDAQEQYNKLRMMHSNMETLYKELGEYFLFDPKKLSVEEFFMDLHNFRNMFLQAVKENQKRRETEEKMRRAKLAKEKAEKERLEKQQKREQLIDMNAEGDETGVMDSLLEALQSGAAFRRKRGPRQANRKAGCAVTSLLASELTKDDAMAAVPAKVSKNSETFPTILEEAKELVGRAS
inactive: [1] 0.013 | vorinostat -0.014 | silmitasertib 0.009 | [2] -0.02 | entospletinib -0.003

CHEK1 (UniProt O14757)
inactive: [1] 0.008 | vorinostat 0.086 | silmitasertib 0.168 | [2] -0.014 | entospletinib 0.009

CSTF2 (UniProt P33240)
inactive: [1] 0.001 | vorinostat 0.046 | silmitasertib 0.007 | [2] 0.013 | entospletinib -0.045

CYCS (UniProt P99999)
inactive: [1] 0.017 | vorinostat 0.114 | silmitasertib -0.004 | [2] 0.033 | entospletinib 0.011

CTPS1 (UniProt P17812)
inactive: [1] -0.007 | silmitasertib 0.028 | [2] -0.008 | entospletinib -0.005
active: vorinostat 0.565

CHFR (UniProt Q96EP1)
inactive: [1] -0.219 | vorinostat -0.143 | silmitasertib 0.057 | [2] 0.004 | entospletinib -0.083
